This is a sample that favours compounds with a hit; in the whole collection about 4% have one here.
D1 PAM: potentiators of human D1 dopamine receptor | HEK293 TREx D1 cells, calcium flux, dopamine EC20 potentiation | potentiation, % at 10 µM | 360,000 tested, 0.036% active; in the data active = potentiation above about 30%; note: 0% is about no effect
Target sequence (P21728 whole entry, looked up): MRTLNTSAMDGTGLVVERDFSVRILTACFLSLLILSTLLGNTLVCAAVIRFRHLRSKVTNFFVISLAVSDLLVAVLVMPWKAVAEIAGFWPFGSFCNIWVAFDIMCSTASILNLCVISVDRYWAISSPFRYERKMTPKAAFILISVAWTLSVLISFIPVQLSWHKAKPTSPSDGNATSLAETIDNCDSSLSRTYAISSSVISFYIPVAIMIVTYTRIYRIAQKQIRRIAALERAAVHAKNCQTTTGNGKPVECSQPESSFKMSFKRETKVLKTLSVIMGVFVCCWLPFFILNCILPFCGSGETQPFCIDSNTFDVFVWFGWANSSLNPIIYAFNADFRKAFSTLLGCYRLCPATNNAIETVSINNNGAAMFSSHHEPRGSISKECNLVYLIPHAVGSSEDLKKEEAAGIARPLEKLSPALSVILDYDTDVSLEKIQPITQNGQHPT
TRHR agonist: TRH receptor (human) agonism; AID 493084; 360,000 tested, 0.18% active; activation, % at 2 µM; TRHR cells, calcium flux fluo-8, FDSS agonist mode; P34981; note: 0% is about no effect
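Agonist-mode FDSS calcium read (Ex 480/Em 530, 1 s cycles) in 1536-well TRHR cells with fluo-8 dye, after 10-cycle baseline and 23 nL compound addition; TRH at EC20 (10 nM final) added afterwards for the enhancer phase.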
D1 ag: agonists of human D1 dopamine receptor; 360,000 tested, 1% active; HEK293 T-REx D1 cells, calcium flux, agonist mode; activation, % at 2 µM; P21728; note: 0% is about no effect
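Inducible HEK293 T-REx D1 cells, force-coupled to calcium signalling, were plated at 4000 cells/well with tetracycline and held overnight at 30 C. After no-wash calcium dye loading, compound-evoked calcium rise over 180 s flagged agonists.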
GRP78 ERSR act: induces the endoplasmic reticulum stress response in human glioma cells | AID 602332 | 420,000 tested, 0.02% active | U87-MG GRP78 promoter luciferase reporter, 16 h | Potency, µM, without a hit: at the top dose activation, actives largely listed as activators; active = well fitted activation curve with a large enough effect; note: potency is the fitted concentration of half-maximal effect; series mostly up to about 76 µM; % of control where 0% means no effect; nearly all actives have a fitted effect of over 35% in size
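Stably transfected U87-MG human glioma cells carrying a GRP78-based luminescent sensor were seeded at 1000 cells/well, pin-dosed with compounds and incubated 16 h. Luciferase reagent was then added, and end-point luminescence was read after 10 min at room temperature.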
D1 antagonist: human D1 dopamine receptor antagonism. AID 504652. HEK293 TREx D1 cells, calcium flux, dopamine EC80; active compounds read low. activity change, negative = inhibition, % at 10 µM. 360,000 tested, 3.2% active. P21728; in the data active = activity change below about -30%; note: % is set by controls: 0 for no effect and ±100 for the full control effect
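Antagonism measured as reduced calcium response to an EC80 dopamine addition following 180 s compound pre-read; cells were inducible HEK293 Trex D1 plated overnight at 30 C, read kinetically at 1 cycle/sec.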
TRHR PAM: allosteric enhancers of human TRH receptor | enhancement, % at 2 µM | TRHR cells, fluo-8 calcium fluorescence, EC20 TRH enhancement | 360,000 tested, 0.66% active | P34981 | AID 493056; in the data active = enhancement above about 30%; note: 0% is about no effect
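Enhancer read-out: after compound pinning and an initial kinetic agonist-mode read, an EC20 of TRH (10 nM final) was injected and fluo-8 calcium signal (Ex 480/Em 530) followed at 1 s/cycle for 100 cycles in TRHR-expressing cells.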
* hit, by the source's call; u = inconclusive; x = no result shown. Cut-off read from the data, not from the text of the source, unless noted: active = activation above about 30%; inactive = the rest.

SMILES	D1 PAM	TRHR agonist	D1 ag	GRP78 ERSR act	D1 antagonist	TRHR PAM
C=CCn1c(=O)/c(=C/c2ccc(C)o2)s/c1=C(/C#N)C(=O)c1ccccc1	-6	12	58*	6%	-3	-2
COc1ccccc1N/C(N)=N/c1nc(CSc2nc3ccccc3s2)cc(=O)[nH]1	4	1	5	x	-31*	9
O=C(Oc1ccc(Br)cc1C(=S)N1CCOCC1)c1ccc([N+](=O)[O-])cc1[N+](=O)[O-]	9	0	-2	-10%	-4	36*
O=C(C1CCCN(S(=O)(=O)c2cccnc2)C1)N1CCn2c1nc1ccccc12 (configuration not stated)	-2	0	0	8%	-13	-1
CSc1nsc2nc(=O)c(/C=C3\C(C)=Nc4ccccc43)c(N)n12	-2	1	0	u	-9	-2
COc1cccc(C2CC(C(F)(F)F)n3nc(C(=O)NCc4cccnc4)cc3N2)c1 (configuration not stated)	-1	2	2	-2%	-14	13
CCCCCCCCCCCCN1C/C(=C\C(=O)OCC)c2cc(C(F)(F)F)ccc2S1(=O)=O	-3	1	3	5%	18	-7
CC(=O)OC(C(=O)NC1CCCCC1)c1ccc(C)cc1 (configuration not stated)	1	1	2	-5%	-5	1
O=C(Cn1nc(C(=O)O)c2ccccc2c1=O)Nc1cc(C(F)(F)F)ccc1-n1cncn1	x	0	7	-1%	-5	13
O=C(O)c1ccc(NC(=O)c2ccc(Br)c(S(=O)(=O)N3CCCC3)c2)cc1	1	0	-1	-2%	-4	-2
O=C(CCn1c(=O)[nH]c2ccsc2c1=O)N1CCc2ccccc2C1	-2	0	3	-2%	0	-1
Cc1ccc(NC2=CC(=O)CC(C)(C)C2)cc1Cl	4	0	4	7%	4	3
CC(=O)c1cn(-c2ccc(Cl)cc2)c(=O)n(Cc2ccc(F)cc2)c1=O	-3	1	-2	-3%	-15	3
CNc1snc(C)c1C(=O)OC(C)C(=O)Nc1ccccc1 (configuration not stated)	-6	0	9	-4%	-32*	8
Cc1ccccc1-c1nnc(SCc2ccccc2F)o1	6	0	6	9%	3	0
Cc1nc2c(C)cccc2c(SC(=N)N)c1CC=C(Cl)Cl	0	1	3	-3%	5	1
COc1ccc(OC)c(-c2cc(C(=O)Nc3sc4c(c3C#N)CCC(C)C4)c3ccccc3n2)c1 (configuration not stated)	-3	0	3	-4%	-47*	-7
N#CCN(N=Nc1ccccc1)c1ccccc1	-7	1	2	-2%	-11	-9
CC(=O)Nc1ccc(S(=O)(=O)N2CCN(C(=O)N3CCCCCC3)CC2)cc1	-4	0	1	-4%	-11	-1
Cc1ccc(C(=O)NN2C(=O)/C(=C/c3cn(C)c4ccccc34)SC2=S)cc1	-2	0	65*	-1%	18	9
CC(=O)N1CCN(C(=S)NC(=O)c2ccc(S(=O)(=O)N3CCOCC3)cc2)CC1	-7	0	3	-3%	-31*	-11
CCc1ccc(NC(=S)N2CCCC2)cc1	-2	0	0	-1%	0	-9
CCOC(=O)CC1COc2ccccc2N1C(=O)c1cccc([N+](=O)[O-])c1 (configuration not stated)	7	0	2	-1%	4	31*
CCN(CC)S(=O)(=O)c1ccc2c(c1)N(CC(=O)Nc1ccccc1F)C(=O)C1CCCN21 (configuration not stated)	0	-1	-2	x	12	2
O=C(NC1CCCC1)c1cc2cc(Br)ccc2o1	-15	-1	4	-1%	-78*	6
CCc1cccc(C)c1NC(=O)C1CC(=O)N(C2CCCC2)C1 (configuration not stated)	0	0	2	-2%	-46*	4
Cn1cc(C2=C(c3ccc(Cl)cc3Cl)C(=O)NC2=O)c2ccccc21	2	48*	145*	0%	23	5
CCCSc1nnc(NC(=O)c2sc3nc(-c4cccs4)ccc3c2N)s1	1	9	43*	4%	2	-1
CCOc1ccc(CNC(=O)c2cnc3sc(N4CCOCC4)nn3c2=O)cc1	-4	0	0	-2%	-61*	-2
